Assay results published in PubChem BioAssay (NCI).
About 83,000 compounds went through this panel and 20% of them were active in at least one assay; those are over-represented in the sample as a whole.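 Each cell line was grown in a 96-well plate and treated with one concentration of compound for 48 hours. Values below 10 were considered active.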 Values without a mark were called inactive. Activity calls are given as the source filed them.

Columns and labels:
Assay in all cases: NCI-60 one-dose screen, 48 h (100 = growth as untreated, 0 = no growth, -100 = all killed)
Conditions in all cases: 10 µM unless noted
SR leukemia = tested on: SR leukemia
RPMI-8226 leukemia = tested on: RPMI-8226 leukemia
OVCAR-8 ovarian = tested on: OVCAR-8 ovarian
OVCAR-5 ovarian = tested on: OVCAR-5 ovarian
SK-OV-3 ovarian = tested on: SK-OV-3 ovarian
IGROV1 ovarian = tested on: IGROV1 ovarian
OVCAR-3 ovarian = tested on: OVCAR-3 ovarian
HS 578T breast = tested on: HS 578T breast
NCI/ADR-RES ovarian = tested on: NCI/ADR-RES ovarian
OVCAR-4 ovarian = tested on: OVCAR-4 ovarian

Structure (SMILES)	growth (SR leukemia)	growth (RPMI-8226 leukemia)	growth (OVCAR-8 ovarian) [%]	growth (OVCAR-5 ovarian) [%]	growth (SK-OV-3 ovarian) [%]	growth (IGROV1 ovarian) [%]	growth (OVCAR-3 ovarian)	growth (HS 578T breast) [%]	growth (NCI/ADR-RES ovarian)	growth (OVCAR-4 ovarian) [%]
Cc1cc(C)nc(NC(N)=NCCc2ccccc2)n1	19.2%	49.7%	53.4	72	46.7	40	33.5%	45.3	85.9%	
Cn1c2c(c3ccc(Cl)cc31)-n1cccc1C2=O	67.1%	88.3%	83.5	103	102	69.9	104%	104	99.7%	
Cc1ccc(-c2ccc(Nc3ccccc3)nn2)cc1S(N)(=O)=O	23.6%	86.1%	94.1		100	97.3	94.6%			94.7
CC(C)=CCC/C(C)=C/CC/C(C)=C/CSC[C@H](NC(=O)CCCCCN1CCN(C)CC1)C(=O)NC1CCCCCC1	-20.1% (active)	51.8%	80.7	68.7	96.4	69.8	76.6%	76.2	72.3%	
Oc1cccc2oc(=S)[nH]c12	90.4%	106%	112	97.4	108	110	125%	109	102%	
O=[N+]([O-])c1ccc(/C=N\Nc2ccccc2)cc1	106%	67.8%	61.8	88	101	78	82.5%	63.1	60%	
Cn1cc(-c2nc(-c3cn(C)c4ncccc34)cs2)c2cc(F)ccc21	22.4%	38%	54.6	56.3	57.4	44.2	1.46% (active)	76.4	10.8%	
O=C(O)c1cccc2c1-c1ccc(Cl)cc1C2	88.2%	102%	107	115	117	114	118%	103	110%	
CC(=O)Oc1ccccc1C(=O)/C=C/c1cccc([N+](=O)[O-])c1	-30.8% (active)	-17.4% (active)	77.7	110	102	37.3	66.4%	71.2	74.3%	
COc1ccc2[nH]cc(-c3nc(-c4c[nH]c5ncccc45)cs3)c2c1	-7.54% (active)	40.9%	44.8	81.5	41.4	30.7	50.6%	57.5	47%	
COc1cc2[nH]c(C(=O)c3cc(OC)c(OC)c(OC)c3)c(N)c2cc1C#CCO	0.173% (active)	26.8%	31.7	15.9	18.3	22.9	-17.8% (active)		37.8%	
COc1c(N)c2c(c([N+](=O)[O-])c1OC)C(=O)OC2	91.2%	99.9%	98.1	115	105	105	105%	109	114%	
O=C(O)c1cccc2c1C(=O)N(c1ccc3c(c1)Cc1ccccc1-3)C2=O	102%	110%	107	116	114	125	122%	112	116%	
Clc1ccc2[nH]cc(-c3nc(-c4c[nH]c5ncccc45)cs3)c2c1	9.06% (active)	37.6%	46.2	80.6	59.6	32.8	55.9%	75.7	38.7%	
Cn1cc(-c2nc(-c3cn(C)c4ncccc34)cs2)c2ccccc21	18.4%	39.6%	47.9	73	43.2	45	-17.8% (active)	81	8.77% (active)	
